Rows were chosen to be rich in hits. Some 10% of all compounds tested hit in one or more screens of this group.
GPT2 inhibitor = GPT2 alanine aminotransferase inhibition; Recombinant GPT2, coupled pyruvate oxidase/HRP Amplex Red fluorescence; actives 0.25% (n = 100,000); Potency, µM (highest dose often 57.7 µM), for the others: at the highest dose activity change, negative = inhibition, most hits filed as inhibitors; Q8TD30; further: nearly all actives have a fitted effect of over 60% in size
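Inhibition is scored from Amplex Red fluorescence generated when pyruvate oxidase and HRP act on pyruvate released by GPT2. Reactions contain 10ng/uL enzyme, 250uM a-KG and 2mM L-alanine and run 30 min at room temperature.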
3T3 cytotox = NIH 3T3 cell cytotoxicity. NIH 3T3 viability, CellTiter-Glo ATP luminescence, 48-72 h. Potency, µM (top dose mostly 96.7 µM), for the others: at the highest dose activity change, negative = cytotoxicity, usual class: inhibitors. actives 4.3% (n = 94,000); further: nearly all actives have a fitted effect of over 55% in size
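NIH 3T3 cells at 400 cells/well received 23 nL of compound by pintool and were incubated 48 or 72 h at 37 °C. Viability was read as ATP-coupled CellTiter-Glo luminescence.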
HEK cytotox = cytotoxic compounds in HEK 293 cells; HEK 293 viability, ATP luminescence (CellTiter-Glo), 48-72 h; Potency, µM (titrated, usually from 115 µM), inactives show at the top dose activity change, negative = cytotoxicity, usual class: inhibitors; actives 6.6% (n = 94,000); AID 1345083; further: nearly all actives have a fitted effect of over 60% in size
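Pintool-delivered compounds were incubated with HEK 293 cells (250 cells/well) at 37 degree Celsius for 48 or 72 hr. ATP-dependent luminescence (CellTiter-Glo) then reported remaining viable cells.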
Luciferase inh = blocks purified firefly luciferase enzyme activity; P08659; purified P. pyralis luciferase, luminescence, biochemical; Potency, µM (top dose mostly 115 µM), usual class: inhibitors; actives 2.5% (n = 76,000); AID 1347043; further: nearly all actives have a fitted effect of over 65% in size
Target sequence (P08659 whole entry, looked up): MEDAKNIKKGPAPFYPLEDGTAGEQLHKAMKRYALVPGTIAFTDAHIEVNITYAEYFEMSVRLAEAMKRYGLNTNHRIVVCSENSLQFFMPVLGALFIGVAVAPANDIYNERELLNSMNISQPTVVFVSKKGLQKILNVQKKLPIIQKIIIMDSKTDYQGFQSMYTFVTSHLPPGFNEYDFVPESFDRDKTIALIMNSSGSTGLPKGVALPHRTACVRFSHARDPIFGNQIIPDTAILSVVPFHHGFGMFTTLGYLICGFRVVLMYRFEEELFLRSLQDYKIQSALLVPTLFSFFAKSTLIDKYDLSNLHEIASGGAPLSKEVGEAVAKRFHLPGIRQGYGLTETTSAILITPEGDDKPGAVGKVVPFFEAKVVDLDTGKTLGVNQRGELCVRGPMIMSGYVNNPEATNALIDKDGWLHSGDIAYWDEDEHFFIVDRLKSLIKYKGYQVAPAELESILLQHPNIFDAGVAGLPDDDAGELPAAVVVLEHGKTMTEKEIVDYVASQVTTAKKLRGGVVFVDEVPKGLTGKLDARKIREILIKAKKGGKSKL
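Purified P. pyralis luciferase (10nM final) in 50mM Tris acetate pH 7.5, 10mM Mg acetate, 0.01% Tween-20, 0.05% BSA with 10uM D-luciferin and 10uM ATP. Compounds titrated qHTS. Luminescence imaged on CCD.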
NPR1 antag = blocks ANP-stimulated signaling of human Npr1 receptor; HEK293 hNpr1 GloSensor cGMP, ANP-stimulated luminescence; Potency, µM (top dose mostly 46.3 µM), without a hit: at the top dose activity change, negative = inhibition, usual class: inhibitors; actives 1.6% (n = 76,000); calls by dose curve; further: nearly all actives have a fitted effect of over 60% in size
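HEK293 cells stably expressing human Npr1 and cGMP GloSensor pGS-40F, loaded 2 h with 2% GloSensor reagent, given compound 30 min at room temperature. Luminescence read before and 20 min after 0.1 nM hNppA.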
An asterisk follows results filed as active; i = inactive; ? = inconclusive; / = no result shown; [ ] = dose if it differs, or a comment. Unless noted, the call rests on the fitted dose curve; in most records, active means well fitted curve in the direction sought with a large enough effect; inconclusive means small, poorly fitted or top-dose-only effect, or another doubt; inactive means no such curve, though single readings can be large; an effect the other way counts as inactive or inconclusive. On the % scale 0 is the no-effect control and ±100 the full control effect; potency means the concentration at half of the fitted maximal effect.

SMILES	GPT2 inhibitor	3T3 cytotox	HEK cytotox	Luciferase inh	NPR1 antag
O=C(Cc1ccccn1)N1CCCC(C(=O)N2CCC(N3Cc4cccn4C3=O)CC2)C1 (configuration not stated)	4%	-12%	3%	/	/
CCOC(=O)C1(Cc2ccccc2C)CCCN(Cc2cnc(C)s2)C1 (configuration not stated)	-26%	-19%	?	i	1%
CCOCC1(C)COc2ccc(C(=O)Nc3cccc(Cl)c3)cc2N1 (configuration not stated)	-35%[88.5 µM]	40µM*	63µM*	20µM*	?
O=C(NCc1cccc(C(F)(F)F)c1)C1CCCN(Cc2cccc(-c3ccc(F)cc3F)c2)C1 (configuration not stated)	-5%	?	35µM*	/	/
Cc1noc2c(NCCN(C)C)cc(-c3ccc(F)cc3)nc12	-11%[88.5 µM]	40µM*	?	i	1%[70.6 µM]
CCC(CC)Nc1ncnc2c1CN(C1CCCNCC1)C(=O)CN2C (configuration not stated)	?	-7%	0%	/	/
Cc1ccccc1-c1cc(-c2ccc(=O)[nH]c2)c2cncn2c1	0%[88.5 µM]	25µM*	71µM*	i	-12%[70.6 µM]
CCOC(=O)c1ccc(NC(=O)N2Cc3[nH]cnc3C[C@H]2c2nc(-c3cccc(C)c3)no2)cc1	-12%	?	?	?	-30%
CC(C)CCN1CCOc2cc(C(=O)NCc3ccccc3)ccc2C1	-1%[88.5 µM]	?	?	i	4%[70.6 µM]
Cc1cc(C(=O)NCC23CCC=C2N(C)C(=O)CC3)n(C)n1 (configuration not stated)	i	-18%	i	/	/
Cc1ccc(OCc2nc(C3CCCN3C(=O)Nc3ccccc3)no2)cc1 (configuration not stated)	-7%	?	89µM*	/	/
CC1CCN(CC2CCCCCN2C(=O)Nc2ccc3c(c2)OCCO3)CC1 (configuration not stated)	i	-14%	?	16µM*	-13%
COc1ccccc1CN1CCN(C(=O)c2ccc3c(c2)C(O)CCCCCN3C)CC1 (configuration not stated)	i	?	50µM*	i	-22%
Cn1ccc(NC(=O)C2(C)CCc3cnc(Nc4ccccc4)nc32)n1 (configuration not stated)	i	?	100µM*	i	-5%[70.6 µM]
Cc1ccc(-c2noc([C@@H]3C[C@@H](O)CN3CC3CC3)n2)cc1F	i	?	?	50µM*	-5%[70.6 µM]
CCNC(=O)N(C1CC1)C1CCOC2(CCN(C(=O)c3ccc(OC)nc3)CC2)C1 (configuration not stated)	-7%	?	-4%	/	/
CN(c1ccccc1)c1cc(=O)c2ccnc(NCC3CCOCC3)c2o1	-1%[88.5 µM]	8.9µM*	?	i	5%[70.6 µM]
CCC(CC)c1cc([C@H]2CN3CC[C@H]2C[C@@H]3CNC(=O)c2cc(OC)c(OC)c(OC)c2)nc(-c2ccncc2)n1	-23%	20µM*	28µM*	i	?
CCn1cc(-c2ccc(Cl)cc2)cc1C(=O)N1CCN(C(C)C)CC1	-7%	40µM*	?	i	-9%
COC(=O)N1CCC(C(=O)N2CCC(c3nc4ncccc4[nH]3)CC2)C1 (configuration not stated)	i	?	35µM*	/	/
CC(C)N1C(=O)C2(CCCC2)C1C(=O)NCCN1CCCCC1 (configuration not stated)	i	-7%	i	i	-1%
O=C(Nc1ccnn1C1CCN(Cc2cccc(F)c2F)CC1)c1ccccc1Cl	i	?	?	i	9%
CC(=O)Nc1cccc(-c2ncc3c(n2)OCCN(c2ccccc2)C3=O)c1	2%[88.5 µM]	18µM*	-6%[172 µM]	28µM*	4%[70.6 µM]
Cc1ccc(-c2cccc(CN3CCCC3C(=O)NC3CCCC3)c2)cc1Cl (configuration not stated)	/	?	35µM*	/	/
Cn1cc(CN2CCCCCCNC(=O)[C@@H]3CCC[C@@H]32)c2ccccc21	-23%	?	?	i	-14%
SMILES	GPT2 inhibitor	3T3 cytotox	HEK cytotox	Luciferase inh	NPR1 antag
COCc1ccc2c(c1)c(OC(C)(C)C(=O)NCC1CCOCC1)nn2Cc1cccnc1	-30%	40µM*	i	i	5%
COc1cccc(C(=O)N2CC(=O)N(Cc3ccccc3)CC(O)C2)c1 (configuration not stated)	/	?	-13%	/	/
Cc1noc(C2CC3(CCN(C(=O)c4cccn4C)CC3)CN2C)n1 (configuration not stated)	i	-9%	-22%	i	2%
CCOC(=O)CNC(=O)c1cc(-c2ccc(Cl)cc2)cn1C	i	-27%	-16%	i	-16%
COc1ccc(-c2nnc(C[C@@H]3C[C@@H](C(C)C)[C@H](CNCc4ccco4)C=C3C)o2)cc1	i	?	45µM*	i	?
COc1ccc(CN2Cc3[nH]nc(-c4cccc(O)c4)c3CC2=O)cc1	3%[88.5 µM]	10µM*	?	i	-12%[70.6 µM]
O=c1c2nc(NCc3ccccc3)ccc2ncn1Cc1ccccn1	3%[88.5 µM]	79µM*	?	i	5%[70.6 µM]
CN1Cc2ccccc2N(CC(O)COc2ccccc2)CCC1=O (configuration not stated)	/	-2%	?	/	/
Cc1ccc(C(=O)N2CCC[C@@H]2C(=O)N2CCC(N3CCOC3=O)CC2)cc1	5%	-7%	-7%	/	/
Cc1ccc(NC(=O)N2CCCC(c3noc(COc4ccccc4)n3)C2)c(C)c1 (configuration not stated)	i	?	?	?	13µM*
OC(c1nc(Nc2ccc(N3CCOCC3)cc2)n[nH]1)C1CC1 (configuration not stated)	?	?	?	i	-1%[70.6 µM]
Cc1nn(C)c(C)c1S(=O)(=O)N1CCCC(Cn2c(C3CC3)nc3cccnc32)C1 (configuration not stated)	i	?	1%	i	-1%
CCC(=O)Nc1cccc(OCC(=O)NCc2sc(C)nc2CC)c1	0%	2%	1%	i	-1%
CCc1ccc(NC(=O)c2ccc3c(c2)N(CC)C2CCCCN2C3=O)cc1 (configuration not stated)	i	?	25µM*	?	-9%
CC1CCN(c2ccc(-c3cccc(NC(=O)NC(C)C)c3)nn2)CC1	i	-17%	?	0.25µM*	2.2µM*
CC1=C[C@@H](CNS(C)(=O)=O)[C@H](C(C)C)C[C@H]1Cc1nc2ccc(Cl)cc2[nH]1	-15%[88.5 µM]	?	100µM*	i	?
CC1=C[C@@H](CN2CCC(C(N)=O)CC2)[C@H](C(C)C)C[C@H]1Cc1nnc(C(C)(C)C)o1	-2%[88.5 µM]	?	?	i	-4%[70.6 µM]
COc1ccccc1-c1ccc(CN2CCCCC2C(=O)NCCc2ccccc2)cc1 (configuration not stated)	-8%	40µM*	40µM*	/	/
COc1cc(CNC(=O)c2nc(C(O)c3ccccn3)oc2C)cc(OC)c1 (configuration not stated)	-12%[88.5 µM]	79µM*	?	i	-16%[70.6 µM]
CC(NC(=O)c1cccc2c1CCN2C(=O)Nc1ccc(F)cc1)c1ccccn1 (configuration not stated)	i	?	?	0.79µM*	11µM*
COCCN1CCNc2cc(-c3cc(Cl)ccc3OC)ncc2C1	i	?	?	?	-2%[70.6 µM]

Screening results deposited in PubChem by National Center for Advancing Translational Sciences (NCATS).
